In PubChem BioAssay (NCATS):
Records with an inconclusive call do not appear. Entries that show only a call come without a potency. Unmarked numbers belong to inactive results. The source made the active and inactive calls. Calls come from the whole dose curve; as a rule, active = well fitted cell-killing curve with a large enough effect; inconclusive = small, poorly fitted or top-dose-only effect, or effect the other way; inactive = no such curve, though single readings can be large or run the other way.

Experiment: Viability qHTS for spleen associated tyrosine kinase inhibitor (SYKi) naive MV4-11 cells (AID 1963823); note: nearly all actives have a fitted effect of over 40% in size
Conditions: MV4-11 AML viability, CellTiter-Glo luminescence, 72 h; series mostly up to 45 µM
Procedure, shortened: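 Read-out: CellTiter-Glo luminescence. Exposure: 72 hr, 37 C, 5% CO2, 95% humidity. Cells: MV4-11 without SYK inhibitor history, 500/well, qHTS format.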
Potency is the fitted concentration of half-maximal effect.

| SMILES | Potency | viability (% of control) |
| --- | --- | --- |
| CC(C)(C)S(=O)(=O)c1ccc2nccc(Nc3n[nH]c4ccc(F)cc34)c2c1 | 7.42 µM (active) | – |
| C=C(CCC1=C(C)[C@H]2[C@H](CC3[C@@H]4CC=C5C[C@@H](O)C[C@@H](O)[C@]5(C)C4[C@H](O)C[C@@]32C)O1)CO[C@@H]1O[C@H](CO)[C@@H](O)[C@H](O)[C@H]1O (some centres not stated) | 0.611 µM (active) | – |
| COc1cc(C(C)=O)ccc1O[C@@H]1O[C@H](CO)[C@@H](O)[C@H](O)[C@H]1O | inactive | – |
| O=C(/C=C/c1ccc(O)cc1)OC[C@H]1O[C@H](O[C@@]2(CO)O[C@@H](CO)[C@H](O)[C@H]2O)[C@H](O)[C@@H](O)[C@@H]1O | inactive | – |
| O=c1c2cccnc2n(-c2cccc([N+](=O)[O-])c2)c(=O)n1Cc1ccncc1 | inactive | – |
| C=C[C@]1(C)C=C2CCC3C(C)(CCC[C@@]3(C)C(=O)O)C2CC1 (some centres not stated) | inactive | – |
| CN(Cc1ccc(C(C)(C)C)cc1)Cc1cccc2ccccc12 | inactive | – |
| CC(=O)N[C@H]1[C@H](O[C@H]2CC[C@@]3(C)C(CC[C@]4(C)C3CC=C3C5CC(C)(C)CC[C@]5(C(=O)O)[C@H](O[C@@H]5O[C@H](CO)[C@@H](O)[C@H](O)[C@H]5O)C[C@]34C)C2(C)C)O[C@H](CO[C@@H]2OC[C@H](O)[C@H](O)[C@H]2O[C@@H]2OC[C@@H](O)[C@H](O)[C@H]2O)[C@@H](O)[C@@H]1O (some centres not stated) | – | 57% [at 9.25 µM] |
| Oc1ccc2c(c1)OCC1(O)Cc3cc(O)c(O)cc3C21 (configuration not stated) | 3.66 µM (active) | – |
| CC(=O)OCC(Cc1ccccc1)NC(=O)C(Cc1ccccc1)NC(=O)c1ccccc1 (configuration not stated) | inactive | – |
| C/C(=C\CO)CC/C=C(\C)C(=O)O[C@@H]1O[C@H](CO)[C@@H](O)[C@H](O)[C@H]1O | inactive | – |
| CCCc1cc(C(=O)N[C@H](Cc2ccc(-c3cccc(OC(F)(F)F)c3)nc2)C(=O)N[C@@H]2CCNC2)sc1C | 6.61 µM (active) | – |
| CCOc1cc(CC(=O)NC(CC(C)C)c2ccccc2N2CCCCC2)ccc1C(=O)O (configuration not stated) | inactive | – |
| C/C(CO)=C1/CCC23COC(C2)C(O)(C(=O)O)CCC13 (configuration not stated) | inactive | – |
| CC1(C)S[C@@H]2[C@H](NC(=O)[C@H](N)c3ccc(O)cc3)C(=O)N2[C@H]1C(=O)O | inactive | – |
| Cc1ccc(-c2c(-c3nn(C)c4ncnc(N5CC[C@H](N6CCCCC6)C5)c34)cnn2C)cc1 | inactive | – |
| Cc1cc(C)c(-c2csc(NC(=O)c3ccccc3)n2)c(C)c1 | 6.51 µM (active) | – |
| C[C@]12C[C@@H](O)[C@@H]3C[C@@]1(O[C@@H]1O[C@H](CO)[C@@H](O)[C@H](O)[C@H]1O)[C@]3(COC(=O)c1ccccc1)C(=O)O2 | inactive | – |
| C=C1C(=O)O[C@@H]2[C@H]3C(C)=CC(=O)C3=C(C)[C@@H](OC(=O)/C(C)=C\C)[C@H](O)[C@@H]12 | 3.21 µM (active) | – |
| O=C(O)c1ccc(O)c2ncc(N3CCCN(CCc4cccc5ccccc45)CC3)cc12 | 18.4 µM (active) | – |
| CN(CCCN1c2ccccc2CCc2ccccc21)CC(=O)c1ccc(Cl)cc1 | 23.7 µM (active) | – |
| CN(C)CCOc1cc(NS(=O)(=O)c2c(Cl)cc(C(F)(F)F)cc2Cl)ccc1Cl | inactive | – |
| C=C(C)C1CCC2(C(=O)O)CCC3(C(=O)O)C(CCC4C5(C)CCC(O)C(C)(C(=O)O)C5CCC43C)C12 (configuration not stated) | inactive | – |
| COc1c(C)cnc(Cn2cc(C#CCC(C)(C)O)c3c(Cl)nc(N)nc32)c1C | 0.0116 µM (active) | – |
| O=C(CCC1CCN(Cc2ccccc2)CC1)c1ccc2c(c1)NCCCC2 | 23.1 µM (active) | – |
| C=CCc1ccc(O[C@@H]2O[C@H](CO)[C@@H](O)[C@H](O)[C@H]2O)c(O[C@@H]2O[C@H](CO)[C@@H](O)[C@H](O)[C@H]2O)c1 | inactive | – |
| COc1cc(CO)ccc1O[C@@H]1O[C@H](CO)[C@@H](O)[C@H](O)[C@H]1O | inactive | – |

Experiment: Viability qHTS for spleen associated tyrosine kinase inhibitor (SYKi) drug resistant MV4-11 cells (AID 1963824); note: nearly all actives have a fitted effect of over 35% in size
Conditions: SYKi-resistant MV4-11 viability, CellTiter-Glo, 72 h; series mostly up to 45 µM
Procedure, shortened: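 SYK-inhibitor-resistant MV4-11 AML cells were seeded at 500 per well onto compound and cultured 72 hours (37 °C, 5% CO2). CellTiter-Glo was then added, and after 10 min at room temperature, luminescence gave viability.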

| SMILES | Potency | viability, % of control |
| --- | --- | --- |
| C=C1C[C@]23C[C@H]1CC[C@H]2[C@@]1(C)CCC[C@@]2(C)C(=O)O[C@@H]([C@@H]3O)[C@@H]12 | 1.43 µM (active) | – |
| CNC(=O)c1ccccc1Nc1nc(Nc2ccc3c(c2OC)CCCC(N2CCN(CCO)CC2)C3)ncc1Cl (configuration not stated) | 0.731 µM (active) | – |
| CC(=O)c1c(O)cc2c(c1C)C(=O)CC(O)C2 (configuration not stated) | inactive | – |
| COC(=O)C1=CO[C@@H](O[C@@H]2O[C@H](CO)[C@@H](O)[C@H](O)[C@H]2O)[C@@H]2[C@@H](CO)[C@@H](O)C(O)[C@H]12 (some centres not stated) | inactive | – |
| O=C(NCc1nc2ccccc2c(=O)n1-c1ccc(F)cc1)Nc1ccc(Cl)c(C(F)(F)F)c1 | 20.6 µM (active) | – |
| CC(C)C1=CCC(C)(O)C(OC2OC(CO)C(O)C(O)C2O)C1 (configuration not stated) | inactive | – |
| CC1(C)C2CCC(CO[C@@H]3O[C@H](CO[C@@H]4OC[C@](O)(CO)[C@H]4O)[C@@H](O)[C@H](O)[C@H]3O)C1C2 (some centres not stated) | inactive | – |
| N#C/C(=C1\Nc2ccccc2S1)c1ccnc(NCCc2cccnc2)n1 | 2.31 µM (active) | – |
| C=C1CC2OC(=O)C(=C)C2C(OC(=O)/C(C)=C\C)CC2(C)OC1=CC2=O (configuration not stated) | 0.453 µM (active) | – |
| Cc1ncc([N+](=O)[O-])n1C[C@H](O)CN1CCOCC1 | inactive | – |
| C=C1C[C@]23C[C@H]1CC[C@H]2[C@@]12C=C[C@H](O)[C@@](C)(C(=O)O1)[C@H]2[C@@H]3C(=O)O | inactive | – |
| CC(C)CN(CC(=O)N(CCCN1CCCC1=O)CC(N)=O)C(=O)CNCCc1ccccc1F | inactive | – |
| CC(O)CO[C@@H]1O[C@H](CO)[C@@H](O)[C@H](O)[C@H]1O (some centres not stated) | inactive | – |
| CC(C)(C)S(=O)(=O)c1ccc2nccc(Nc3n[nH]c4ccc(F)cc34)c2c1 | 9.34 µM (active) | – |
| C=C(CCC1=C(C)[C@H]2[C@H](CC3[C@@H]4CC=C5C[C@@H](O)C[C@@H](O)[C@]5(C)C4[C@H](O)C[C@@]32C)O1)CO[C@@H]1O[C@H](CO)[C@@H](O)[C@H](O)[C@H]1O (some centres not stated) | 0.485 µM (active) | – |
| COc1cc(C(C)=O)ccc1O[C@@H]1O[C@H](CO)[C@@H](O)[C@H](O)[C@H]1O | inactive | – |
| O=C(/C=C/c1ccc(O)cc1)OC[C@H]1O[C@H](O[C@@]2(CO)O[C@@H](CO)[C@H](O)[C@H]2O)[C@H](O)[C@@H](O)[C@@H]1O | inactive | – |
| O=c1c2cccnc2n(-c2cccc([N+](=O)[O-])c2)c(=O)n1Cc1ccncc1 | inactive | – |
| C=C[C@]1(C)C=C2CCC3C(C)(CCC[C@@]3(C)C(=O)O)C2CC1 (some centres not stated) | inactive | – |
| CN(Cc1ccc(C(C)(C)C)cc1)Cc1cccc2ccccc12 | inactive | – |

| SMILES | Potency | viability, % of control |
| --- | --- | --- |
| CC(=O)N[C@H]1[C@H](O[C@H]2CC[C@@]3(C)C(CC[C@]4(C)C3CC=C3C5CC(C)(C)CC[C@]5(C(=O)O)[C@H](O[C@@H]5O[C@H](CO)[C@@H](O)[C@H](O)[C@H]5O)C[C@]34C)C2(C)C)O[C@H](CO[C@@H]2OC[C@H](O)[C@H](O)[C@H]2O[C@@H]2OC[C@@H](O)[C@H](O)[C@H]2O)[C@@H](O)[C@@H]1O (some centres not stated) | – | 81.4% [at 9.25 µM] |
| Oc1ccc2c(c1)OCC1(O)Cc3cc(O)c(O)cc3C21 (configuration not stated) | 3.66 µM (active) | – |
| CC(=O)OCC(Cc1ccccc1)NC(=O)C(Cc1ccccc1)NC(=O)c1ccccc1 (configuration not stated) | inactive | – |
| C/C(=C\CO)CC/C=C(\C)C(=O)O[C@@H]1O[C@H](CO)[C@@H](O)[C@H](O)[C@H]1O | inactive | – |
| CCCc1cc(C(=O)N[C@H](Cc2ccc(-c3cccc(OC(F)(F)F)c3)nc2)C(=O)N[C@@H]2CCNC2)sc1C | 7.42 µM (active) | – |
| CCOc1cc(CC(=O)NC(CC(C)C)c2ccccc2N2CCCCC2)ccc1C(=O)O (configuration not stated) | inactive | – |
| C/C(CO)=C1/CCC23COC(C2)C(O)(C(=O)O)CCC13 (configuration not stated) | inactive | – |
| CC1(C)S[C@@H]2[C@H](NC(=O)[C@H](N)c3ccc(O)cc3)C(=O)N2[C@H]1C(=O)O | inactive | – |
| Cc1ccc(-c2c(-c3nn(C)c4ncnc(N5CC[C@H](N6CCCCC6)C5)c34)cnn2C)cc1 | inactive | – |
| Cc1cc(C)c(-c2csc(NC(=O)c3ccccc3)n2)c(C)c1 | 11.6 µM (active) | – |
| C[C@]12C[C@@H](O)[C@@H]3C[C@@]1(O[C@@H]1O[C@H](CO)[C@@H](O)[C@H](O)[C@H]1O)[C@]3(COC(=O)c1ccccc1)C(=O)O2 | inactive | – |
| C=C1C(=O)O[C@@H]2[C@H]3C(C)=CC(=O)C3=C(C)[C@@H](OC(=O)/C(C)=C\C)[C@H](O)[C@@H]12 | 1.43 µM (active) | – |
| O=C(O)c1ccc(O)c2ncc(N3CCCN(CCc4cccc5ccccc45)CC3)cc12 | 10.3 µM (active) | – |
| CN(CCCN1c2ccccc2CCc2ccccc21)CC(=O)c1ccc(Cl)cc1 | 13.3 µM (active) | – |
| CN(C)CCOc1cc(NS(=O)(=O)c2c(Cl)cc(C(F)(F)F)cc2Cl)ccc1Cl | inactive | – |
| C=C(C)C1CCC2(C(=O)O)CCC3(C(=O)O)C(CCC4C5(C)CCC(O)C(C)(C(=O)O)C5CCC43C)C12 (configuration not stated) | inactive | – |
| COc1c(C)cnc(Cn2cc(C#CCC(C)(C)O)c3c(Cl)nc(N)nc32)c1C | 0.0206 µM (active) | – |
| O=C(CCC1CCN(Cc2ccccc2)CC1)c1ccc2c(c1)NCCCC2 | 14.6 µM (active) | – |
| C=CCc1ccc(O[C@@H]2O[C@H](CO)[C@@H](O)[C@H](O)[C@H]2O)c(O[C@@H]2O[C@H](CO)[C@@H](O)[C@H](O)[C@H]2O)c1 | inactive | – |
| COc1cc(CO)ccc1O[C@@H]1O[C@H](CO)[C@@H](O)[C@H](O)[C@H]1O | inactive | – |
